The values below come from PubChem BioAssay (NCATS).

Structures are written as SMILES. Inconclusive results are not listed. Activity calls are given as the source filed them. Calls come from the whole dose curve; as a rule, active = well fitted curve in the direction sought with a large enough effect; inconclusive = small, poorly fitted or top-dose-only effect, or another doubt; inactive = no such curve, though single readings can be large; an effect the other way counts as inactive or inconclusive.
% is set by controls: 0 for no effect and ±100 for the full control effect.
Note: nearly all actives have a fitted effect of over 70% in size.

One assay is described as follows: Primary qHTS for inhibitors of nuclear receptor binding SET domain protein 2 (NSD2) in an isogenic RCH-ACV NSD2 p.E1099K mutant (9B) (AID 1645876). Conditions: RCH-ACV NSD2 E1099K (9B) viability, CellTiter-Glo, 72 h; series mostly up to 44.9 µM; activity change, negative = viability loss: at the top concentration.
Regarding `O=C(O)CN(CCOCCOCCN(CC(=O)O)CC(=O)O)CC(=O)O`, the activity change, negative = viability loss was 5.34% [at 0.588 µM] (inactive).

For `N[C@@H](COP(=O)(O)O)C(=O)O`, the “activity change, negative = viability loss” value is 3.67% [at 17.3 µM] (inactive).

As to `CC(=O)Nc1nnc(S(N)(=O)=O)s1`, the “activity change, negative = viability loss” value was -4.34% (inactive).

Turning to `Brc1c(NC2=NCCN2)ccc2nccnc12`, the “activity change, negative = viability loss” value is 2.58% (inactive).

For the compound `NC(Cc1ccc(Cl)cc1)C(=O)O` (centres undefined), the outcome was “inactive [at 0.588 µM]”.

With `CC(C(=O)O)c1ccc(CC2CCCC2=O)cc1` (centres undefined), the “activity change, negative = viability loss” value is -11.9% (inactive).

In the case of `CN(C)C/C=C(/c1ccc(Br)cc1)c1cccnc1`, the “activity change, negative = viability loss” value is 0.778% (inactive).

For `Cc1scc2c1N(C(=O)CN1CCN(C)CC1)c1ccccc1NC2=O`, the “activity change, negative = viability loss” value was -6.82% (inactive).

As to `CC(=O)OCC1=C(C(=O)O)N2C(=O)[C@@H](NC(=O)Cc3cccs3)[C@H]2SC1`, the compound was classed as inactive.

As to `O=C(O)CN(CCN(CC(=O)O)CC(=O)O)CCN(CC(=O)O)CC(=O)O`, the “activity change, negative = viability loss” value was -11.6% [at 17.3 µM] (inactive).

On to `CC1=NS(=O)(=O)c2cc(Cl)ccc2N1`, for which the “activity change, negative = viability loss” value was 5.42% (inactive).

In the case of `CN(C)C(=O)Oc1cccc([N+](C)(C)C)c1`, the outcome was inactive.

Take `NC(=O)c1ncn([C@@H]2O[C@H](CO)[C@@H](O)[C@H]2O)c1O`: the Potency result is “inactive”.

In the case of `NCCCNCCSP(=O)(O)O`, the outcome is “inactive [at 9.23 µM]”.

Take `CCCCNc1ccc(C(=O)OCCN(C)C)cc1`: the compound was classed as inactive.

As to `CCO/C([O-])=N/c1c[n+](N2CCOCC2)no1`, the “activity change, negative = viability loss” value was -10.8% (inactive).

The next assay can be described thus: Primary qHTS for inhibitors of nuclear receptor binding SET domain protein 2 (NSD2) in an RCH-ACV wild type WT cells (2C) (AID 1645877). Note: potency is the fitted concentration of half-maximal effect. The note with it: RCH-ACV (leukaemia line) NSD2 WT (2C) viability, CellTiter-Glo, 72 h; series mostly up to 44.9 µM; activity change, negative = cell killing: at the top concentration. For orientation: Quantitative high-throughput screening tests each substance at several concentrations.
For the compound `O=C(O)CN(CCOCCOCCN(CC(=O)O)CC(=O)O)CC(=O)O`, the activity change, negative = cell killing is -1.31% [at 0.588 µM] (inactive).

In the case of `CCOC(=O)c1cnc2c(cnn2CC)c1NN=C(C)C`, the “activity change, negative = cell killing” value is -15.3% (inactive).

Turning to `N[C@@H](COP(=O)(O)O)C(=O)O`, the “activity change, negative = cell killing” value was 5.94% [at 17.3 µM] (inactive).

As for `CC(=O)Nc1nnc(S(N)(=O)=O)s1`, the call was inactive.

For the compound `Brc1c(NC2=NCCN2)ccc2nccnc12`, the “activity change, negative = cell killing” value is 0.481% (inactive).

For the compound `NC(Cc1ccc(Cl)cc1)C(=O)O` (centres undefined), the activity change, negative = cell killing is 2.13% [at 0.588 µM] (inactive).

As for `CC(C(=O)O)c1ccc(CC2CCCC2=O)cc1` (centres undefined), the result was inactive.

Regarding `CN(C)C/C=C(/c1ccc(Br)cc1)c1cccnc1`, the “activity change, negative = cell killing” value is 3.14% (inactive).

For `COc1cc(C(=O)OCCCN2CCCN(CCCOC(=O)c3cc(OC)c(OC)c(OC)c3)CC2)cc(OC)c1OC`, the Potency was 23.7 µM (active).

Turning to `Cc1scc2c1N(C(=O)CN1CCN(C)CC1)c1ccccc1NC2=O`, the compound was classed as inactive.

On to `CC(=O)OCC1=C(C(=O)O)N2C(=O)[C@@H](NC(=O)Cc3cccs3)[C@H]2SC1`, for which the “activity change, negative = cell killing” value was 1.77% (inactive).

For the compound `NC(=Nc1ccccc1)Nc1ccccc1`, the “activity change, negative = cell killing” value is -22.8% (inactive).

`CC1=NS(=O)(=O)c2cc(Cl)ccc2N1`: the “activity change, negative = cell killing” value is -7.05% (inactive).

For `CN(C)C(=O)Oc1cccc([N+](C)(C)C)c1`, the call was inactive.

Regarding `NC(=O)c1ncn([C@@H]2O[C@H](CO)[C@@H](O)[C@H]2O)c1O`, the outcome was inactive.

In the case of `NCCCNCCSP(=O)(O)O`, the activity change, negative = cell killing was 5.49% [at 9.23 µM] (inactive).

Take `CCCCNc1ccc(C(=O)OCCN(C)C)cc1`: the outcome was inactive.

Consider `CCO/C([O-])=N/c1c[n+](N2CCOCC2)no1`, for which the “activity change, negative = cell killing” value is -8.45% (inactive).
